Test results from PubChem BioAssay (Tox21).
Records with an inconclusive call do not appear. Activity calls are given as the source filed them. Unless noted, the call rests on the fitted dose curve; in most records, active means well fitted curve in the direction sought with a large enough effect in the repeat runs; inconclusive means weak or mixed curves; inactive means no such curve, though single readings can be large; an effect the other way counts as inactive or inconclusive.

Assays:
[1] = qHTS RealTime-Glo MT Cell Viability Assay in HEK293 cells - 0 hour (AID 1224880); further: top concentration of the series differs between compounds; nearly all actives have a fitted effect of over 45% in size
Method in brief: (§1)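 Kinetic, non-lysing viability readout. Seed HEK293 (600/well) with reagent, incubate 5 h at 37 C/5% CO2, pin 23 nL compound in DMSO, incubate at 37 C, read luminescence at 0, 8, 16, 24, 32, 40 h.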

[2] = A CellTox Green Cytotoxicity Assay to monitor cytotoxicity in HEK293 cells - 32 hour (AID 1224881); further: nearly all actives have a fitted effect of over 40% in size
Method in brief: (§2)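 Real-time, in one plate: 600 HEK293 cells/well with dead-cell DNA dye, pinned compound after 5 h, 37 C incubation over 40 h; viable cells give no appreciable fluorescence.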

[3] = A CellTox Green Cytotoxicity Assay to monitor cytotoxicity in HepG2 cells - 0 hour (AID 1224882); further: nearly all actives have a fitted effect of over 35% in size
Method in brief: (§3)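 Cytotoxicity was tracked as dead-cell DNA fluorescence in HepG2 cells treated with test compounds at 37 C; each time-point value comes from one kinetic series spanning 0, 8, 16, 24, 32 and 40 h.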

[4] = A CellTox Green Cytotoxicity Assay to monitor cytotoxicity in HepG2 cells - 32 hour (AID 1224883); further: nearly all actives have a fitted effect of over 50% in size
Method in brief: as §3

[5] = A CellTox Green Cytotoxicity Assay to monitor cytotoxicity in HEK293 cells - 8 hour (AID 1224884); further: nearly all actives have a fitted effect of over 35% in size
Method in brief: as §2

[6] = qHTS RealTime-Glo MT Cell Viability Assay in HepG2 cells - 16 hour (AID 1224885); further: nearly all actives have a fitted effect of over 50% in size
Method in brief: (§4)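 Cells + NanoLuc/prosubstrate dispensed (600 cells/well) → 5 h at 37 C/5% CO2 → compounds in DMSO transferred → 40 h incubation at 37 C, luminescence read at 0, 8, 16, 24, 32, 40 h.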

[7] = qHTS RealTime-Glo MT Cell Viability Assay in HEK293 cells - 24 hour (AID 1224886); further: top concentration of the series differs between compounds; nearly all actives have a fitted effect of over 50% in size
Method in brief: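 Tox21 10K qHTS, HEK293, 600 cells/well, RealTime-Glo reagent co-dispensed with cells; 5 h preincubation, compound by pintool, 37 C, luminescence at 0–40 h.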

[8] = qHTS RealTime-Glo MT Cell Viability Assay in HEK293 cells - 8 hour (AID 1224887); further: top concentration of the series differs between compounds; nearly all actives have a fitted effect of over 50% in size
Method in brief: as §1

[9] = A CellTox Green Cytotoxicity Assay to monitor cytotoxicity in HEK293 cells - 16 hour (AID 1224888); further: nearly all actives have a fitted effect of over 35% in size
Method in brief: as §2

[10] = qHTS RealTime-Glo MT Cell Viability Assay in HepG2 cells - 0 hour (AID 1224889); further: nearly all actives have a fitted effect of over 50% in size
Method in brief: as §4

[11] = A CellTox Green Cytotoxicity Assay to monitor cytotoxicity in HepG2 cells - 8 hour (AID 1224890); further: nearly all actives have a fitted effect of over 45% in size
Method in brief: as §3

[12] = qHTS assay to identify small molecule antagonists of the estrogen receptor alpha (ER-alpha) signaling pathway using the BG1 cell line in the presence of 0.1 nM 17-beta-estradiol - cell viability counter screen (AID 1259241); further: nearly all actives have a fitted effect of over 40% in size
Method in brief: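 The cell line endogenously expresses full-length ER-alpha and carries four EREs driving luciferase. Cells are cultured 5 days hormone-free, treated 22 hr with compounds and 0.1 nM estradiol, then viability is read by fluorescence.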

[13] = qHTS assay to identify small molecule antagonists of the androgen receptor (AR) signaling pathway using the MDA cell line in the presence of 0.5 nM R1881 - cell viability counter screen (AID 1259242); further: nearly all actives have a fitted effect of over 45% in size
Method in brief: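 Cells seeded at 3,000/well and allowed 5 hr at 37C, 0% CO2 before compound transfer and R1881 (0.5 nM final) addition; 16 hr later, live-cell protease fluorescence indicated cytotoxicity.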

[14] = qHTS assay to identify small molecule HDAC inhibitors (AID 1259364);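 further: wild-type HCT-116 cells with endogenous class I/II HDAC activity; top concentration of the series differs between compounds; nearly all actives have a fitted effect of over 45% in size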
Method in brief: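 HCT-116 wt cells, 1,500/well, overnight attach. Compounds (DMSO) 2 h, 37 °C. HDAC-Glo I/II, 30 min RT. Luminescence.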

[15] = qHTS assay to identify small molecule agonists of the sonic hedgehog signaling (Shh) pathway - cell viability counter screen (AID 1259366); further: nearly all actives have a fitted effect of over 50% in size
Method in brief: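 Viability measured fluorometrically (CellTiter-Fluor, 1hr, 37C) in 3T3 Gli1-Luc reporter cells after 23hr compound exposure within a 24hr incubation at 37C/5% CO2.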

[16] = qHTS assay to identify small molecule antagonists of the sonic hedgehog signaling (Shh) pathway - cell viability counter screen (AID 1259367); further: nearly all actives have a fitted effect of over 55% in size
Method in brief: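 Tox21 library chemicals were tested on a Gli1-Luc NIH/3T3 clone (2,000 cells/well) stimulated by conditioned medium; viability was quantified as fluorescence from CellTiter-Fluor reagent added at 23 hr.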

[17] = biological target: Estrogen receptor (Homo sapiens) (UniProt P03372); assay: qHTS assay to identify small molecule antagonists of the estrogen receptor alpha (ER-alpha) signaling pathway using the BG1 cell line in the presence of 0.1 nM 17-beta-estradiol (AID 1259244); further: nearly all actives have a fitted effect of over 50% in size
Method in brief: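 Luciferase signal from VM7Luc4E2 ERE-reporter cells, co-dosed with test compound and 0.1 nM final 17beta-estradiol for 22 h, read with ONE-Glo.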

[18] = qHTS assay to identify small molecule HDAC inhibitors - cell viability counter screen (AID 1259365)
Method in brief: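 Viability readout: CellTiter-Glo luminescence. Wild-type HCT-116 cells, 2hr compound treatment following overnight attachment at 37 C.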

[19] = qHTS assay to identify small molecule phospholipidosis (PLD) inducers (AID 1259344; active means well fitted curve in the direction sought with a large enough effect; an effect the other way counts as inactive or inconclusive)
Method in brief: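 Image-based: LipidTOX Red pit count/intensity per well and per cell; HepG2, 24 h compound at 37 C, PFA fixation, Hoechst counterstain.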

[20] = biological target: Androgen receptor (Homo sapiens) (UniProt P10275); assay: qHTS assay to identify small molecule antagonists of the androgen receptor (AR) signaling pathway using the MDA cell line in the presence of 0.5 nM R1881 (AID 1259243); further: nearly all actives have a fitted effect of over 50% in size
Method in brief: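 Luminescence from an AR/GR-responsive MMTV-luciferase construct in MDA-kb2 breast carcinoma cells, read 30 min after ONE-Glo, following 16 hr co-treatment with compounds and 0.5 nM R1881.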

Measured: Potency

Chain of Androgen receptor (Homo sapiens) (P10275 whole entry, looked up): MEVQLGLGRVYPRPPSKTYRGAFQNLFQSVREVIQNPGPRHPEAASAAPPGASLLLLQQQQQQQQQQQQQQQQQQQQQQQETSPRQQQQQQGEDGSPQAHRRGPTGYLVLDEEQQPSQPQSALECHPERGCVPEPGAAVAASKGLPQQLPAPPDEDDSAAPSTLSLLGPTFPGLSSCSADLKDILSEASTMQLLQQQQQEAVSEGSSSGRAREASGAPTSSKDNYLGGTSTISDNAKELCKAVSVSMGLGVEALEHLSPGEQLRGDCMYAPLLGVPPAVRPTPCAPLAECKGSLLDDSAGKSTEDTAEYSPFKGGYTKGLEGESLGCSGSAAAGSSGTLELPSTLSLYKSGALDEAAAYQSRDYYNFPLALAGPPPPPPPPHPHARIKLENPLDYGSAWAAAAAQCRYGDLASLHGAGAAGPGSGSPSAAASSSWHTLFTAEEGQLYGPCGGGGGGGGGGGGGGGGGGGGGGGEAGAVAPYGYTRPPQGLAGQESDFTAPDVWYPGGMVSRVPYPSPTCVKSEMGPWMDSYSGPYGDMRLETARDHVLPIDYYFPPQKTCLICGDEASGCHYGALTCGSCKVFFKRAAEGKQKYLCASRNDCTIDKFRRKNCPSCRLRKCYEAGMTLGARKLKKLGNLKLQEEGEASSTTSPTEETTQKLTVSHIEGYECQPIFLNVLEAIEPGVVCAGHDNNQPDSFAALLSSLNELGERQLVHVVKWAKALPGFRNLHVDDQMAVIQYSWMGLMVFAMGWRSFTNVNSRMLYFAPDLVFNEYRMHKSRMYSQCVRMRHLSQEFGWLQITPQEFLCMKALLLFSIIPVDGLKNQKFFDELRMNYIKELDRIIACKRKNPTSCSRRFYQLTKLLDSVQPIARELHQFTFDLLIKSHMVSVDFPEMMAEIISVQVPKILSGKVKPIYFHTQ
Chain of Estrogen receptor (Homo sapiens) (P03372 whole entry, looked up): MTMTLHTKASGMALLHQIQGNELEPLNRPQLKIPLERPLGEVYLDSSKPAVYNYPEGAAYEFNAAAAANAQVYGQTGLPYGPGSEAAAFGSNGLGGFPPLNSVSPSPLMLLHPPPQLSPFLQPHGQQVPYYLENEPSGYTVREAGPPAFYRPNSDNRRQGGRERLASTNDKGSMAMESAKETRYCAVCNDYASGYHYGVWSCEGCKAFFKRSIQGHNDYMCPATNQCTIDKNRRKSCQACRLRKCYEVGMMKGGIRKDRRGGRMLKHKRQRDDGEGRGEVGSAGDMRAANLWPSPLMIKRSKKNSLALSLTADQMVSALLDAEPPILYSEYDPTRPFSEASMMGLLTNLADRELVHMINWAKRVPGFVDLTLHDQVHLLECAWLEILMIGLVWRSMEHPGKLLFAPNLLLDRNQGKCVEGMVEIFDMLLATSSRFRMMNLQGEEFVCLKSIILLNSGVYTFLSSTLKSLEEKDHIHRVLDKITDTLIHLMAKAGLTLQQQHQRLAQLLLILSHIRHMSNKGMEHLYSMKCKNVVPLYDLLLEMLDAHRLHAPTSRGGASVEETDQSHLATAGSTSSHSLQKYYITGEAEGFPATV

CCC(C)(CCC(C)C)C(=O)O (stereo not given)
not listed: [17] | [18] | [19] | [20]
inactive: all other assays above

CCCCN
not listed: [19] | [20]
inactive: all other assays above

FC(F)(F)c1ccccc1-n1ccnc1
not listed: [17] | [20]
inactive: all other assays above

CCCCOC(=O)c1ccccc1
not listed: [11] | [19]
inactive: all other assays above

NCCS
not listed: [17] | [20]
inactive: all other assays above

CC(C)=O
not listed: [13] | [18] | [19]
inactive: all other assays above

CCC(C)NC(N)=O (stereo not given)
not listed: [13] | [19]
inactive: all other assays above

CCCCCCCCOS(=O)(=O)O
not listed: [13] | [19] | [20]
inactive: all other assays above

O=S(=O)(O)c1ccc2cc(O)c(S(=O)(=O)O)cc2c1
not listed: [13] | [19] | [20]
inactive: all other assays above

CN(CCOc1ccc(NS(C)(=O)=O)cc1)CCc1ccc(NS(C)(=O)=O)cc1
not listed: [11] | [20]
inactive: all other assays above

CCCCNc1ccc(C(=O)OCCN(C)C)cc1
not listed: [13] | [17] | [19] | [20]
inactive: all other assays above

C[Si](C)(C)C
not listed: [17] | [19] | [20]
inactive: all other assays above

CC1=C(C(=O)O)N2C(=O)[C@@H](NC(=O)[C@H](N)c3ccc(O)cc3)[C@H]2SC1
not listed: [17] | [19] | [20]
inactive: all other assays above

CN=C(NC#N)Nc1ccc(C2=NNC(=O)CC2C)cc1 (stereo not given)
not listed: [17] | [18] | [20]
inactive: all other assays above

Cc1cccc(C)c1OCC(C)N (stereo not given)
not listed: [13] | [20]
inactive: all other assays above
